Assay outcomes as filed in PubChem BioAssay.
In the library only some 5.7% were active in any assay of this set; here they are far more common.
DAX1 inh-1: NR0B1 (DAX1) inhibition; P51843; HEK293 Gal4-DAX1 luciferase reporter, luminescence; inhibition, % at 6.75 µM; hit rate 0.99% among 340,000; AID 504766;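 active = inhibition above the mean over all tested compounds plus 3 SD, cut at about 4.2% in these data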;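 also: inhibition shows as a rise in luminescence from relieved DAX1 repression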
Target sequence (P51843 207-470 limits assumed): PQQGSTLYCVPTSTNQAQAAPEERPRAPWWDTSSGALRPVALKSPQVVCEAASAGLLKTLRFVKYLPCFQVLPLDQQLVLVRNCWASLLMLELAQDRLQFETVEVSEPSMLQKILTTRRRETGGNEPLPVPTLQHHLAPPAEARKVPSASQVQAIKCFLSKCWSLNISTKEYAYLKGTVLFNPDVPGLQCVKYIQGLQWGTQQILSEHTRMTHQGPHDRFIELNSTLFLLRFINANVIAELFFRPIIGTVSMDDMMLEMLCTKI
hcDAF12 agonist: activates DAF-12 receptor from parasite H. contortus; HEK293 hcDAF-12 lit1-tk-luc reporter, luminescence; 0% DMSO, 100% Δ7-dafachronic acid; activation, % at 6.8 µM; hit rate 1.4% among 370,000; AID 652067;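 active = activation above the mean of all tested compounds plus 3 SD, cut at about 5.5% in these data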
hgDAF-12 ag: hgDAF-12 agonism, primary luciferase screen; HEK293 GAL4-hgDAF12 UAS-luciferase reporter, agonist luminescence; normalized to butyrate control; activation, % at 6.8 µM; hit rate 1.8% among 370,000;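 active = activation above a cutoff set at the mean of all screened compounds plus 3 SD, cut at about 10% in these data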
DAX1 inh-2: DAX1 (NR0B1) inhibition, primary screen; HEK293T StAR-luciferase reporter, SF-1/DAX-1 repression relief; inhibition, % at 6.8 µM; hit rate 1.1% among 370,000; AID 652010;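 active = inhibition above the mean over all tested compounds plus 3 SD, cut at about 3.6% in these data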;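 also: higher inhibition means more luminescence from relief of DAX-1 repression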
AHR activator: human AHR activation; P35869; AHR-responsive luciferase reporter cells, luminescence; activation, % at 5 µM; hit rate 2.5% among 320,000; AID 2796; in the data active = activation above about 47%
ssDAF12 agonist: activates DAF-12 receptor from parasite S. stercoralis; HEK293 ssDAF-12/GRIP1 lit1-tk-luc reporter, luminescence; % of 3 µM dafachronic acid response; activation, % at 6.8 µM; hit rate 1% among 370,000; AID 652126;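 active = activation above the mean over all tested compounds plus 3 SD, cut at about 0.9% in these data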
Each line names hits and unclear results; the compound was inactive in the other large screens.

CC1(c2cccc(Br)c2)NC(=O)N(CC(=O)Nc2cccnc2Cl)C1=O (stereo not drawn)	DAX1 inh-2 3.7
CCOC(=O)C1=C(C)C/C(=N\NC(=O)c2ccccc2O)CC1	none
CCOc1cc2c(cc1/C=C/C(=O)O)OC(C)C2 (stereo not drawn)	DAX1 inh-1 4.7
Cc1cc(=O)n2nc(N3CCCC3C(=O)Nc3ccc(C(C)C)cc3)sc2n1 (stereo not drawn)	none
Cn1cnnc1Sc1ccc(C(=O)NCCC(c2ccccc2)c2ccccc2)cc1[N+](=O)[O-]	DAX1 inh-1 4.3
Cc1cc(/C(N)=N/OC(=O)c2ccc(Cl)cc2)no1	hgDAF-12 ag 11 (no result: DAX1 inh-1)
O=C(CSc1cn[nH]n1)Nc1nc2ccccc2s1	hcDAF12 agonist 6.0
COc1ccc(-c2nnc3ccc(SCC(=O)Nc4nc5ccccc5s4)nn23)cc1OC	hgDAF-12 ag 11
O=C(Nc1ccccc1N1CCCCC1)c1cccc([N+](=O)[O-])c1	none
COc1ccc(CNC(=O)CSc2nc3cccnc3s2)cc1	none
COc1ccc(C2CC(c3ccccc3C)n3nc(N)nc3N2)cc1 (stereo not drawn)	DAX1 inh-1 5.1
O=C(CCC(=O)Nc1ccc(Cl)cc1)N/N=C/c1ccc2c(c1)OCO2	none
COc1cccc(OC)c1C(=O)Nc1sc2c(c1C#N)CCC2	AHR activator 54
O=C(Cn1c(=O)oc2ccccc21)Nc1ccc(Cl)cc1Cl	none
CC(=O)Nc1cc(C)c2nc(NC(C)=O)sc2c1	DAX1 inh-1 8.3
Oc1ccc(-c2csc(-c3ccccc3)n2)cc1O	none
COc1ccc(CCn2nc(C)c([N+](=O)[O-])c2C)cc1	DAX1 inh-2 4.2
Cc1ccc(NC(=O)C(C)OC(=O)Cn2cnc3ccccc3c2=O)cc1 (stereo not drawn)	none
COc1cc(C2NC(=O)C(C#N)=C(Nc3cccc(C)c3)S2)ccc1O (stereo not drawn)	none
Fc1ccc(NC(=S)Nc2cccc3ccccc23)cc1F	AHR activator 73.7
COc1cccc(NC(=O)Nc2cc(C(=O)O)ccc2C)c1	none
CN(CC(=O)Nc1ccc2c(c1)OCO2)S(=O)(=O)c1cccs1	none
Cc1ccccc1C(=O)NNC(=O)c1cc(S(=O)(=O)N2CCOCC2)ccc1C	none
CCc1c(C2(O)CCCCC2)[nH]c2cnccc12	none
CCOC(=O)N/N=C(\C)c1cccs1	none
Cc1cc(C)nc(-n2nc(C)c(C3(O)C(=O)Nc4ccccc43)c2N)n1 (stereo not drawn)	AHR activator 56
CCCCCCC12C(=Cc3cc4c(cc31)OCCO4)c1cc(OC)c(OC)cc1C(CC(=O)O)N2C(=O)OC (stereo not drawn)	none (no result: DAX1 inh-1, AHR activator)
CCOc1ccccc1NC(=O)NC(C)c1ccc2c(c1)OCO2 (stereo not drawn)	AHR activator 58.2
Cn1c(SCc2cccc(F)c2)nnc1-c1ccccn1	DAX1 inh-1 5.2
O=C1Nc2ccccc2O/C1=C\c1ccccc1Br	AHR activator 53.2
Cc1ccc(-c2cc3c(nn2)-c2ccccc2C3=O)cc1	hcDAF12 agonist 6.3
Cc1sc2ncnc(NCc3cccnc3)c2c1C	AHR activator 60.6
Cc1ccnc(NC(c2ccsc2)c2ccc3ccc(C)nc3c2O)c1 (stereo not drawn)	DAX1 inh-1 4.9
Cc1oc2ccc(O)cc2c1C(=O)OC(C)C	none
Cc1ccc(-n2nnc3c(=O)n(CC(N)=O)cnc32)cc1	none
O=C(Nc1ncccc1O)c1cccc(S(=O)(=O)NCc2ccccc2)c1	none
CN(c1nc2ccccc2[nH]c1=O)C1CCCCC1	none
COc1ccc(C(=O)Nc2ccc(Nc3ccccc3)cc2)cc1Br	none
COc1ccc(S(=O)(=O)Nc2ccc(C)cn2)cc1	DAX1 inh-1 4.6
CCN(CC)C(=O)CC[C@H]1CC[C@]2(CCCN(c3ccccc3)C2)O1	none (no result: DAX1 inh-1, AHR activator)
CC(=O)c1c(C)[nH]c(C(=O)NC2=NCCS2)c1C	AHR activator 75.2
O=C(COc1ccc2c(c1)OCO2)NC12CC3CC(CC(C3)C1)C2	AHR activator 54.5
